Our source for the Potency values is PubChem BioAssay (NCATS).

Records with an inconclusive call do not appear. A call without a number means that no potency is given here. The source made the active and inactive calls. Calls follow the shape of the dose curve; as a rule, active = well fitted cell-killing curve with a large enough effect; inconclusive = small, poorly fitted or top-dose-only effect; inactive = flat fitted curve, though single readings scatter.
Potency is read from the fitted curve at half-maximal effect.

This assay is described as follows: Cell Viability - LYMP2-016 (AID 984). Also: nearly all actives have a fitted effect of over 55% in size. The conditions noted are these: LYMP2-016 lymphoblastoid cell viability, qHTS; series mostly up to 92.2 µM. The source says:
NIH Chemical Genomics Center [NCGC]
NIH Molecular Libraries Screening Centers Network [MLSCN]
National Institutes of Environmental Health Sciences [NIEHS]
National Toxicology Program [NTP]
We have developed a 1536-well cell-based assay for quantitative high throughput screening (qHTS) against a number of cell lines to determine in vitro cytotoxicity of small molecules. This particular assay uses a human lymphoblastoid cell line (LYMP2-016) purchased from Coriell Institute for Medical Research.
NCGC Assay Protocol Summary:
The CellTiter-Glo luminescent cell viability assay (Promega) is a homogeneous method to measure the number of viable cells in culture. The end point readout of this assay is based on quantitation of intracellular ATP, an indicator of metabolic activity, using the luciferase reaction. Luciferase catalyzes the oxidation of beetle Luciferin to oxyluciferin and light in the presence of ATP. The luminescent signal is proportional to amount of ATP present.
Using the CellTiter-Glo luminescent cell viability assay, the amount of cellular ATP was measured in the lymphoblastoid cell line with complete culture medium following compound treatment for 24 hours. The assay was performed in opaque white Kalypsys 1536-well plates. In the screen, tetraoctylammonium bromide was used as positive control. Library compounds were measured for their ability to cause acute toxicity in the cell line, as reflected by a decrease in intracellular ATP levels, in a concentration-dependent manner. […] AC50 values were determined from concentration-response data modeled with the standard Hill equation.
qHTS protocol for CellTiter Glo lymphoblastoid cellular assay
[Step] [Parameter] [Value] [Description]
1. Reagent; 5 uL; 2500 lymphoblastoid cells/well
2. Time; 5 hr; 37 C incubation
4. Controls; 23 nL; Tetraoctylammonium bromide 6.4pM to 92 uM
5. Time; 24 hr; 37 C incubation
6. Reagent; 5 uL; CellTiter Glo reagent
7. Time; 30 min; Room Temperature
8. Detection; Luminescence; Viewlux plate reader
Keywords: cell viability, cytotoxicity, lymphoblastoid cell line, luminescence, NTPHTS, NTPHTS_NCGC, NIEHS, DSSTox, MLSMR, MLSCN, NIH Roadmap, qHTS, NCGC
As to `ClCC(Br)CBr` (stereo not given), the Potency entry was “inactive”. For the molecule `Cc1ccc2c(c1N)C(=O)c1ccccc1C2=O`, the Potency result is “inactive”. For `C=C(C)CCl`, the Potency entry is “inactive”. Take `FC(Cl)(Cl)Cl`: the Potency entry was “inactive”.

For the molecule `CCCCNC(=O)n1c(NC(=O)OC)nc2ccccc21`, the Potency entry was “inactive”. For `CCOC(=O)C1OC1(C)c1ccccc1` (stereo not given), the Potency entry is “inactive”.

`Nc1ncc([N+](=O)[O-])s1`: the Potency result is “inactive”. Consider `CCCCOC(C)=O`, for which the Potency entry was “inactive”. For `O=[N+]([O-])c1ccc(Cl)cc1`, the Potency result was “inactive”.

Consider `CCCBr`, for which the Potency entry was “inactive”. For `O=C(O)C(Cl)Br` (stereo not given), the Potency entry is “inactive”. For the molecule `O=c1ccc(=O)[nH][nH]1`, the Potency entry was “inactive”. `CC(=O)[O-].CC(=O)[O-].CC(=O)[O-].[Cr+3]`: the Potency entry is “inactive”. As for `CC(C)Br`, the Potency result is “inactive”. Consider `O=[N+]([O-])c1ccccc1CCl`, for which the Potency entry is “inactive”.

`O=[N+]([O-])c1ccc(O)c([N+](=O)[O-])c1`: the Potency result was “inactive”. Under `CN(C)N=O` stands “inactive”. Then `CCC[N+](=O)[O-]`, with “inactive”; and `ClCCOCCCl`, with “inactive”; and `Oc1cc(Cl)c(Cl)c(Cl)c1Cl`, with “inactive”. For the molecule `ClC(Cl)C(Cl)Cl`, the Potency result was “inactive”.

`c1ccoc1`: the Potency entry was “inactive”. In the case of `COC(=O)Nc1nc2ccccc2[nH]1`, the Potency entry is “inactive”. Turning to `Clc1cccc(Cl)c1`, the Potency entry is “inactive”. In the case of `C=C(Cl)CSC(=S)N(CC)CC`, the Potency entry is “inactive”. Take `Nc1ccc(Oc2ccc(N)cc2)cc1`: the Potency result is “inactive”. Regarding `C=COC(C)=O`, the Potency result was “inactive”.

For the molecule `c1ccc(OCC2CO2)cc1` (stereo not given), the Potency result is “inactive”. `COc1cc(-c2ccc(N)c(OC)c2)ccc1N`: the Potency entry was “inactive”. For the molecule `Cl/C=C\Cl`, the Potency result is “inactive”.

On to `O=[N+]([O-])c1ccc2c3c(cccc13)CC2`, for which the Potency result is “inactive”. With `Oc1ccc(Cl)c(Cl)c1Cl`, the Potency result is “inactive”. As for `CN(C)c1ccc(N)cc1`, the Potency is 79.4 µM (active). Under `CCOC(=O)CBr` stands “inactive”. Consider `CC(=O)NNc1ccccc1`, for which the Potency result was “inactive”.

On to `C=CCCl`, for which the Potency result is “inactive”. In the case of `OCC(Cl)CCl` (stereo not given), the Potency result was “inactive”. Turning to `CN(C)c1ccc(N=Nc2ccccc2)cc1`, the Potency result was “inactive”.

Take `Cc1cc(C)cc(OP(=O)(Oc2cc(C)cc(C)c2)Oc2cc(C)cc(C)c2)c1`: the Potency entry is “inactive”. As to `CCCCOCC1CO1` (stereo not given), the Potency entry was “inactive”.
